The text below walks through data of PubChem BioAssay AID686979 (National Center for Advancing Translational Sciences (NCATS), 2013).

Several values for one entry are separate records, joined by “and”; a condition that tells them apart may be missing. Identical values can stand only once. In all, about 420,000 compounds went through this assay and about 50,000 (12%) were called active. About 26% were inconclusive and are not listed. The list comes from a sample in which actives are over-represented; it also holds similar structures and randomly drawn compounds. Where a call stands in place of a potency, no number is given. Unmarked numbers belong to inactive results. Calls follow the shape of the dose curve; as a rule, active = well fitted inhibition curve with a large enough effect; inconclusive = small, poorly fitted or top-dose-only effect; inactive = flat fitted curve, though single readings scatter.
Potency is read from the fitted curve at half-maximal effect.

The nature of this test: qHTS for Inhibitors of human tyrosyl-DNA phosphodiesterase 1 (TDP1): qHTS in cells in presence of CPT. Also: nearly all actives have a fitted effect of over 55% in size. As to conditions: chicken DT40 Tdp1-/-;hTDP1 cells + 20 nM CPT, ATP luminescence, 48 h; series mostly up to 46.2 µM. Summed up: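 Cell growth measured by CellTiter-Glo luminescence after a minimum 48 h, 37 C compound exposure with 20 nM CPT in Tdp1-knockout DT40 cells stably expressing hTDP1, seeded 400/well; qHTS titration format.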
Turning to `O=C(Nc1ccccc1N1CCCCC1)c1cccc(F)c1`, the Potency result is “inactive”.

As to `CCN(CC(=O)Nc1cc(Cl)ccc1C)C(=O)CN1C(=O)NC2(CCCC2)C1=O`, the Potency result is “inactive”. With `ClC1(Cl)CC1CSc1ncn[nH]1` (configuration not stated), the Potency entry is “inactive”. On the same count and under the same terms, the same measure for `CC(C)NC(=O)c1ccccc1S(=O)c1ccccc1C#N` (configuration not stated): “inactive”. On to `CCOC(=O)c1cc(-c2sc(NC(=O)c3ccccc3)nc2C)n(Cc2ccccc2)n1`, for which the Potency was 16.4 µM (active). Same read-out and setting: next, `Cc1oc2c(C)c3oc(=O)c(CC(=O)N[C@@H](CC(C)C)C(=O)N[C@@H](Cc4ccccc4)C(=O)O)c(C)c3cc2c1C`: “inactive”; `Cc1nc(Cl)cc(N/N=C/c2ccccc2)n1`: “inactive”.

In the case of `Fc1ccc(/C=N/Nc2nc(-c3cccnc3)nc3ccccc23)cc1`, the Potency was 20.6 µM (active). The same measure, in the same setting: next, `COc1cccc(OC)c1C(=O)N1CCN(Cc2ccccc2F)CC1`: “inactive”. In the case of `COC(=O)CC1Oc2ccccc2-n2cc(-c3ccccc3)nc21` (configuration not stated), the Potency is 14.6 µM (active). With `COc1cccc(NC(=O)CSc2nnc(Cc3ccc(OC)c(OC)c3)o2)c1`, the Potency result was “inactive”. The same measure, in the same setting: next, `CN1CCN(C(=O)c2cnn(-c3ccccc3)c2NC(=O)c2ccc([N+](=O)[O-])cc2)CC1`: “inactive”; `Cc1cc(C)cc(-n2ccnc2SCC(=O)Nc2nc3ccccc3s2)c1`: 18.4 µM (active). Still for that read-out and setting: the same measure for `COc1ccc(-n2ncc3c(SCC(=O)NNC(C)=O)ncnc32)cc1`: “inactive”; for `Fc1cccc(-n2ncc3c2ncn2nc(-c4ccccc4Cl)nc32)c1`: “inactive”; for `COc1cc2c(cc1OC)C(C(=O)Nc1cc(C)c(OC)c(C)c1)CC(=O)N2` (configuration not stated): “inactive”.

For the compound `O=C(Nc1ccc(OCC(=O)N2CCOCC2)cc1)c1cc(F)c(F)cc1Cl`, the Potency entry was “inactive”. `CCOc1cc(/C=N/NC(=O)c2ccc(CSc3nncn3C)cc2)ccc1OCC(=O)N1CCOCC1`: the Potency result is “inactive”.

As to `Cn1c(N2CCOCC2)c(C=O)c2ccccc21`, the Potency entry is “inactive”.

`N#Cc1nc(-c2ccc(OCc3ccccc3)cc2)oc1NCCCN1CCOCC1`: the Potency was 20.6 µM (active).

Consider `CS(=O)(=O)c1ccc2nc(NC(=O)c3ccc(N4CCCC4=O)cc3)sc2c1`, for which the Potency result is “inactive”.

Turning to `O=c1c2ccccc2nc(CSc2nnnn2-c2ccccc2)n1-c1ccccc1`, the Potency result was “inactive”. Still for that read-out and setting: next, `Cc1nn2c(=O)cc(COC(=O)c3ccccc3NC(=O)COc3ccccc3C)nc2s1`: “inactive”; `CCOc1ccc(S(=O)(=O)N2CCCCC2)cc1NC(=O)CN1CCCC1c1cccs1` (configuration not stated): 3.66 µM (active); `Cc1nn(C)c(Oc2ccc(Cl)cc2)c1C=O`: “inactive”. The same measure, in the same setting: next, `CCOC(=O)C(=CNNc1ccsc1C(=O)OC)C(=O)OCC`: 18.4 µM (active); `COc1ccc(S(=O)(=O)N(CC(=O)N/N=C/c2ccc(C(=O)O)cc2)Cc2ccccc2)cc1OC`: “inactive”; `CCOc1ccc(NC(=O)C/C(C)=N/NC(=O)Cc2cccs2)cc1`: “inactive”.

As to `O=C(NCc1ccco1)/C(=C/c1ccco1)NC(=O)c1ccccc1`, the Potency result is “inactive”.

In the case of `CCc1cccc(NC(=O)CCC(=O)O)c1`, the Potency entry was “inactive”.

Consider `O=S(=O)(c1cccs1)N1CCN(Cc2ccccc2)CC1`, for which the Potency entry was “inactive”.

For `COc1ccc2nc(N3CCN(C(=O)c4ccc([N+](=O)[O-])o4)CC3)sc2c1`, the Potency was 14.6 µM (active). On to `Cc1nnc(SCC(=O)N2CCc3ccccc32)n1-c1ccccc1`, for which the Potency result is “inactive”. Still for that read-out and setting: next, `CCCCNC(=O)C1CCCNC1=O` (configuration not stated): “inactive”; `Cc1cc([N+](=O)[O-])nn1Cc1ccc(F)cc1`: “inactive”.

On to `N/C(=N\OC(=O)Nc1ccccc1)c1ccno1`, for which the Potency entry was “inactive”. For `COc1ccc(Cl)cc1S(=O)(=O)N1CCN(CC(=O)C(C)(C)C)CC1`, the Potency entry was “inactive”.

Take `COc1ccc(CCNC(=O)c2ccco2)cc1`: the Potency entry is “inactive”. Still for that read-out and setting: the same measure for `COc1cccc(-c2nn(C)c3sc(C(=O)N4CCN(c5ccccc5)CC4)cc23)c1`: 23.1 µM (active). Still for that read-out and setting: the same measure for `O=C(CSc1nnnn1C1CCCC1)N1CCCCC1`: “inactive”; for `CCOc1cc(/C=C2/C(=N)N3OC(C)=CC3=NC2=O)ccc1OC`: “inactive”; for `COc1cccc(NC(=O)CN(C)C(C)C(=O)Nc2ccc(C#N)cc2)c1` (configuration not stated): “inactive”. Regarding `CC1Cn2c(nnc2-c2cccs2)S1` (configuration not stated), the Potency entry was “inactive”. Still for that read-out and setting: the same measure for `COc1ccc(Nc2ncnc3sc(-c4ccccc4)cc23)c(OC)c1`: “inactive”; for `CNC(=O)C1CCN(S(=O)(=O)c2c(C)noc2/C=C/c2cccc(C)c2)CC1`: “inactive”; for `Cc1c(Cl)cnc(NC(=O)COC(=O)C2CCCC2)c1Cl`: “inactive”. Same read-out and setting: next, `C[C@H]1NS(=O)(=O)c2cc(Cl)ccc2O[C@@H]1c1ccccc1`: “inactive”. Consider `CC1CN(C(=S)Nc2cccc(F)c2)CC(C)O1` (configuration not stated), for which the Potency entry is “inactive”. The same measure, in the same setting: the same measure for `O=C(CCN1C(=O)C2C3CCC(C3)C2C1=O)Nc1ccc(Cl)cc1Cl` (configuration not stated): “inactive”. Still for that read-out and setting: the same measure for `O=Cc1cn(-c2ccccc2)nc1-c1ccccn1`: “inactive”; for `C/C(=N\NC(=O)Cc1ccc(Br)cc1)c1cccnc1`: “inactive”. On the same count and under the same terms, next, `CCOC(=O)c1cnc(SCC(=O)Nc2ccccc2C(=O)OC)nc1N`: 16.4 µM (active); `CCOC(=O)[C@H]1[C@H]2COc3cc(OC)ccc3[C@@H]2N2C(=O)N(c3ccc(Br)cc3)C(=O)[C@@]12C`: 25.9 µM (active); `CCOc1ccc(C2C(C(=O)Nc3ccc(Cl)cc3)=C(C)Nc3nc(C(F)(F)F)nn32)cc1` (configuration not stated): 13 µM (active).

Take `CCCCOc1ccc(C(=O)NCC(=O)OCC(=O)c2c(N)n(C)c(=O)n(C)c2=O)cc1`: the Potency result was “inactive”.

Turning to `Cc1cccc(C(=O)OC(C)C(=O)NC2CCCc3ccccc32)c1O` (configuration not stated), the Potency entry is “inactive”. The same measure, in the same setting: the same measure for `Cc1ccc2oc(=O)ccc2c1`: “inactive”; for `COc1ccc(Cl)cc1NC(=O)CN(C)C(=O)c1ccc2n[nH]nc2c1`: “inactive”. The same measure, in the same setting: the same measure for `CN1CCN(c2ccc(S(=O)(=O)N3CCOCC3)cc2NC(=O)CCc2ccccc2)CC1`: “inactive”; for `COc1ccc(/C=C/c2noc(-c3ccccc3O)n2)cc1OC`: “inactive”; for `O=C(c1cccc(Br)c1)N1CCN(C2=NS(=O)(=O)c3ccccc32)CC1`: “inactive”. Same read-out and setting: next, `Cc1ccc(CN2CCC(CNC(=O)c3cnn(-c4ccccc4Cl)c3C3CCN(C(=O)OC(C)(C)C)CC3)CC2)cc1`: 5.8 µM (active).

`O=C(CN1CCN(Cc2ccc(Cl)cc2)C1=O)NCc1ccc(F)cc1`: the Potency result was “inactive”. On the same count and under the same terms, the same measure for `O=S(=O)(N1CCOCC1)N1CCN(c2ccccc2F)CC1`: “inactive”; for `COc1ccc(Cc2nnc(SCC(=O)Nc3ccc(C)c(C)c3)o2)cc1OC`: “inactive”. On the same count and under the same terms, the same measure for `O=C(CSCc1c(F)cccc1Cl)NCC1CCCO1` (configuration not stated): “inactive”; for `CCOc1ccccc1CNC(=O)C1CCCN(S(=O)(=O)c2ccc3c(ccn3C)c2)C1` (configuration not stated): 14.6 µM (active); for `CCC(C)[C@H](NC(=O)N1c2ccccc2NC(=O)[C@@H]1C(C)C)C(=O)N[C@@H](Cc1ccccc1)C(=O)O` (some centres not stated): “inactive”. Same read-out and setting: next, `N#Cc1cccc(NC(=O)CN2CCCCCC2)c1`: “inactive”; `CC(=O)c1sc(N)nc1C`: “inactive”.

In the case of `C=C1C=C(C)n2ncc(C(=O)Nc3ccccc3O)c2N1`, the Potency entry is “inactive”. The same measure, in the same setting: the same measure for `Cc1cc(N2CCN(c3cccc(C(F)(F)F)c3)CC2)n2nc(-c3ccccc3)nc2n1`: “inactive”; for `O=S(=O)(c1ccc(F)cc1)N1CC=C(c2ccccc2)CC1`: “inactive”; for `COc1ccc(CCNC(=O)C2CCCN2C(=O)Nc2ccccc2)cc1OC` (configuration not stated): “inactive”. Same read-out and setting: next, `CCCOc1ccc(N2CC(C(=O)Nc3ccccn3)CC2=O)cc1` (configuration not stated): “inactive”.

Regarding `COc1cc(NC(=O)c2cncc(-c3ccc(C#N)cc3)c2)cc(C(=O)Nc2cccc(C(F)(F)F)c2)c1`, the Potency was 8.2 µM (active) and 16.4 µM (active). Consider `Cc1cccc(N=C2SC(C)CN2C(=O)CN2C(=O)NC3(CCCC3)C2=O)c1` (configuration not stated), for which the Potency result is “inactive”. Same read-out and setting: the same measure for `CC(=O)NC(=S)Nc1ccc(NC(=O)c2cccnc2)cc1`: “inactive”; for `CCS(=O)(=O)Nc1cc(C(=O)N2C[C@@H](C)O[C@@H](C)C2)c2c(c1)nc(-c1ccccc1)n2C`: “inactive”. Same read-out and setting: next, `Cc1ccc2nc3n(c(=O)c2c1)CCC3`: “inactive”. Still for that read-out and setting: next, `CCOc1cc2ccccc2cc1C(=O)Nc1ccccn1`: “inactive”; `COc1ccc2c(c1)SC(C)CC2=O` (configuration not stated): “inactive”; `O=C(COC(=O)c1ccc(O)cc1O)c1ccc2c(c1)OCCO2`: “inactive”. As to `Cc1cc(-c2ccnc(-n3ncc(C(=O)NC(C)(C)CO)c3C3CC3)n2)c(C)s1`, the activity change, negative = growth inhibition is 3.64% [at 9.04 µM]. For `CN1/C(=C\C(=O)c2cccnc2Cl)C(C)(C)c2ccccc21`, the Potency was 20.6 µM (active).

With `CCC1CCCCN1C(=O)Cn1c(=O)n(CCCCCC(=O)NCc2ccccc2)c(=O)c2sccc21` (configuration not stated), the Potency is 16.4 µM (active). The same measure, in the same setting: the same measure for `CC1(C)N=C(N)NC(Nc2ccc(Cl)cc2)=N1`: “inactive”.

For `CCOC(=O)c1ccc(NC(=O)c2csc3c2CCCCC3)cc1`, the Potency is 25.9 µM (active).

`Cc1ccc2nc(COc3cccc(NC(=O)c4ccccc4Cl)c3)cc(=O)n2c1`: the Potency result is “inactive”.

`CCOc1ccccc1C(=O)NCC(c1ccc(N(C)C)cc1)N1CCCC1` (configuration not stated): the Potency was 20.6 µM (active). Still for that read-out and setting: next, `O=C(NNC(=S)Nc1ccc(F)cc1)[C@H]1C[C@@H]1c1ccccc1`: “inactive”. On to `COc1ccccc1NC(=O)c1oc2ccccc2c1NC(=O)COc1ccccc1OC`, for which the Potency entry is “inactive”. On to `O=C(NC(=S)Nc1ccc(Cl)c(C(=O)O)c1)c1cncc(Br)c1`, for which the Potency entry was “inactive”. For `Cc1cc(NS(=O)(=O)c2ccc(NC(=O)c3ccccc3C)cc2)nc(C)n1`, the Potency result was “inactive”. The same measure, in the same setting: the same measure for `CNC(=O)/C(C#N)=C/c1c(F)cccc1Cl`: 11.6 µM (active). Same read-out and setting: the same measure for `COc1ccc(N(C)C(=O)C2CCN(S(=O)(=O)c3cccc4nsnc34)CC2)cc1`: “inactive”. On the same count and under the same terms, next, `COC(=O)c1ccc(CSc2ccc(S(=O)(=O)N3CCCCC3)cn2)cc1`: “inactive”.

For `C=CCn1c(C)cc(C2=NNC(=NCC)SC2)c1C`, the Potency is 16.4 µM (active). Same read-out and setting: the same measure for `CC(=O)c1ccc(N2C(=NC(=O)C(C)C)SC3CS(=O)(=O)CC32)cc1` (configuration not stated): “inactive”; for `N=C1C(c2nc3ccccc3s2)=C(O)CN1NC(=O)c1ccc([N+](=O)[O-])cc1`: 20.6 µM (active); for `Cc1n[nH]c(=O)n1-c1ccc(C(C)C)cc1`: “inactive”. Same read-out and setting: next, `COc1cc(/C=C/C(=O)O)cc(S(=O)(=O)Nc2ccccc2SC)c1OC`: “inactive”; `CN(CC(=O)Nc1c(Cl)cccc1Cl)C(=O)c1ccncc1`: “inactive”; `COc1ccc(S(=O)(=O)Nc2ccc3cn[nH]c3c2)cc1[N+](=O)[O-]`: “inactive”. Consider `CCC(=O)Nc1ccc2nc(SCC(=O)N3CCc4ccccc43)sc2c1`, for which the Potency was 16.4 µM (active).

Consider `COc1ccc(OC)c(Nc2nc(-c3ccc(O)c(O)c3)cs2)c1`, for which the Potency was 0.82 µM (active). On the same count and under the same terms, the same measure for `O=C(COc1cc2oc(=O)c3c(c2cc1Cl)CCC3)NCCCN1CCOCC1`: “inactive”.
